From PubChem BioAssay (EPA / NIEHS)
Results filed as inconclusive are left out. The source made the active and inactive calls. Rule for the calls, unless noted: active = hit-call score of the fitted dose curve at least 0.9, where 1 is the maximum; inconclusive = response in the unintended direction; inactive = score below 0.9.

Legend:
[1] = molecular target: human RAR-related Orphan Receptor beta (RORb), RORB (gene 6096) (UniProt Q92753); assay: ATG_RORb_TRANS: Attagene TRANS-FACTORIAL HepG2 Assay for human RAR-related Orphan Receptor beta (RORb) (AID 2283010)
Chain of human RAR-related Orphan Receptor beta (RORb), RORB (gene 6096) (Q92753 whole entry, looked up, the tested form may be a part): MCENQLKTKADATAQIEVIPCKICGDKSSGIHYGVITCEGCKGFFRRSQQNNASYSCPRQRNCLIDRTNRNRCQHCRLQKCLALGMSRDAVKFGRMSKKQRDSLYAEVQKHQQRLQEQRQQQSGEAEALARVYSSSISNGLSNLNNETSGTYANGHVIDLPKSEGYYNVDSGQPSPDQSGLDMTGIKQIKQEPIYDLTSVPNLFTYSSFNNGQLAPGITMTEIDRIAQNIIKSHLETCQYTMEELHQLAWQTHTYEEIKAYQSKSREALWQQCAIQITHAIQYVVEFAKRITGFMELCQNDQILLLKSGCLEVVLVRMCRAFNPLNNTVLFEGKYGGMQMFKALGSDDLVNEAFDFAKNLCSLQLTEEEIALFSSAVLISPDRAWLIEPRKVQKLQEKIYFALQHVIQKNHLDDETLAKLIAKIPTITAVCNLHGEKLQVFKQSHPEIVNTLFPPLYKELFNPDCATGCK
Summary of the method: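 Read-out is reporter mRNA induction, quantified by RT-PCR with fluorescent capillary electrophoresis, 24 h post-dose in transiently transfected HepG2 expressing exogenous NR-Gal4 chimera. Activity fitted upward versus DMSO.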

[2] = molecular target: human RAR-related Orphan Receptor gamma (RORg), RORC (gene 6097) (UniProt P51449); assay: ATG_RORg_TRANS: Attagene TRANS-FACTORIAL HepG2 Assay for human RAR-related Orphan Receptor gamma (RORg) (AID 2283011)
Chain of human RAR-related Orphan Receptor gamma (RORg), RORC (gene 6097) (P51449 whole entry, looked up, the tested form may be a part): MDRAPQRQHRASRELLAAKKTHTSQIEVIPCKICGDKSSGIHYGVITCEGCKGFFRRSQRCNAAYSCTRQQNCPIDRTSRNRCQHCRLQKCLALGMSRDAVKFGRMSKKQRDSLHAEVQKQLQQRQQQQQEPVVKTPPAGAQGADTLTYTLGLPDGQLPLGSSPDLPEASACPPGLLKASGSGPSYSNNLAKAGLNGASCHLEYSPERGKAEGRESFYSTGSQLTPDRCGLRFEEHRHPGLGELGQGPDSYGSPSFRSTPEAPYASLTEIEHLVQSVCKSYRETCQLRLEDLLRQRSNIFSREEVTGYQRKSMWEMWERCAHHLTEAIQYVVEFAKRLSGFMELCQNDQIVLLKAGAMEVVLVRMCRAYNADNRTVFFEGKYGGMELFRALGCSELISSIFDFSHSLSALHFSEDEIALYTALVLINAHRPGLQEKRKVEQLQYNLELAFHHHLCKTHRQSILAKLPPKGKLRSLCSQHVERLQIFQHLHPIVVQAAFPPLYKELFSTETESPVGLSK
Summary of the method: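 Readout: reporter transcript induction (RT-PCR, fluorescent primer extension, capillary electrophoresis) after 24 h compound exposure of transiently transfected HepG2 cells carrying a RORg-Gal4 chimera and GAL4-UAS reporters; DMSO served as baseline, with increasing signal fitted.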

[3] = molecular target: human Retinoid X Receptor beta (RXRb), RXRB (gene 6257) (UniProt P28702); assay: ATG_RXRb_TRANS: Attagene TRANS-FACTORIAL HepG2 Assay for human Retinoid X Receptor beta (RXRb) (AID 2283013)
Chain of human Retinoid X Receptor beta (RXRb), RXRB (gene 6257) (P28702 whole entry, looked up, the tested form may be a part): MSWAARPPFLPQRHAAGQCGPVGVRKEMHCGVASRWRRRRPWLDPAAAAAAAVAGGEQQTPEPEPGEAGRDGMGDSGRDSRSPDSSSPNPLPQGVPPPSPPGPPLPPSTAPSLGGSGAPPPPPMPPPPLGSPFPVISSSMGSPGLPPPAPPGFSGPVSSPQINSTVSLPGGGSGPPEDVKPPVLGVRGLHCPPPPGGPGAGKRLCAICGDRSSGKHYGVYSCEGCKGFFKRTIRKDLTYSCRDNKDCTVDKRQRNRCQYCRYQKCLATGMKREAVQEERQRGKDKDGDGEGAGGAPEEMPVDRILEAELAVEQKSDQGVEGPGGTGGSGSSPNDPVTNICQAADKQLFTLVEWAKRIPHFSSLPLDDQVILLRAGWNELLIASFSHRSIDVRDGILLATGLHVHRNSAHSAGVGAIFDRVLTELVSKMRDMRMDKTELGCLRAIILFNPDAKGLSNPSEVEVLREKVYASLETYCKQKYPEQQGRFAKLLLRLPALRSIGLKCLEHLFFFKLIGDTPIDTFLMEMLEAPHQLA
Summary of the method: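 Readout is reporter transcript induction after 24 h dosing. It is measured by RT-PCR of total RNA followed by fluorescent capillary electrophoresis. HepG2 liver cells carry transfected multiple reporter units driven by an exogenous RXRb-Gal4 fusion; activity is relative to DMSO.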

[4] = molecular target: human Thyroid Receptor alpha (THRa1), THRA (gene 7067) (UniProt P10827); assay: ATG_THRa1_TRANS: Attagene TRANS-FACTORIAL HepG2 Assay for human Thyroid Receptor alpha (THRa1) (AID 2283014)
Chain of human Thyroid Receptor alpha (THRa1), THRA (gene 7067) (P10827 whole entry, looked up, the tested form may be a part): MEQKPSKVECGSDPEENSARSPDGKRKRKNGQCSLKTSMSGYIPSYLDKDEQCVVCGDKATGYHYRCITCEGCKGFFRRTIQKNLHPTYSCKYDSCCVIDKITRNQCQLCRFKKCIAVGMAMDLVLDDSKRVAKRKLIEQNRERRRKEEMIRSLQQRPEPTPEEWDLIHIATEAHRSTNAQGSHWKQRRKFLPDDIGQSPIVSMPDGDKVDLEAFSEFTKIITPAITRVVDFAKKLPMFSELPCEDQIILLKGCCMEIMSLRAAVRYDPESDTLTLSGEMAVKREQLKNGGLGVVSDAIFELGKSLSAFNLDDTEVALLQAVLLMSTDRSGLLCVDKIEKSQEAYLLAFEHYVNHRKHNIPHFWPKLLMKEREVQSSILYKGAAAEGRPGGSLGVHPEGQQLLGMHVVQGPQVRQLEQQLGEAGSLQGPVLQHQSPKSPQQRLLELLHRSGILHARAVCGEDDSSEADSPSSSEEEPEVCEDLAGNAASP
Summary of the method: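 HepG2 cells transiently transfected with multiplexed GAL4-UAS reporter units for exogenous chimeric THRa1-Gal4; reporter mRNA measured 24 h after dosing by RT-PCR, 6-FAM labelling, HpaI digestion and capillary electrophoresis. Gain-of-signal fitted versus DMSO baseline.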

[5] = molecular target: Retinoic acid receptor RXR-alpha (Homo sapiens) (UniProt P19793); assay: ATG_RXRa_TRANS: Attagene TRANS-FACTORIAL HepG2 Assay for human Retinoid X Receptor alpha (RXRa) (AID 2283012)
Chain of Retinoic acid receptor RXR-alpha (Homo sapiens) (P19793 whole entry, looked up, the tested form may be a part): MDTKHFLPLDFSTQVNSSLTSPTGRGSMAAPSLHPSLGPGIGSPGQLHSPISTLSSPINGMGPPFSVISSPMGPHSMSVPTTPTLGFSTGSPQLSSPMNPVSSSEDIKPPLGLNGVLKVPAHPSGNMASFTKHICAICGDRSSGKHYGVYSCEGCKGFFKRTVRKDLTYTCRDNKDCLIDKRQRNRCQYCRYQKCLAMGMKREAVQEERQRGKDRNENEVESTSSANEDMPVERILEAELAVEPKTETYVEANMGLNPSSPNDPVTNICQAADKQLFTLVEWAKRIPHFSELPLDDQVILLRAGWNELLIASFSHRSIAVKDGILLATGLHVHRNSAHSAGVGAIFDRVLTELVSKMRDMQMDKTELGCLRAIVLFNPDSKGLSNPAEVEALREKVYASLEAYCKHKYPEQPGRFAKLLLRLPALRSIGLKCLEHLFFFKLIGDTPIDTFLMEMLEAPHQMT
Summary of the method: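 TRANS format reporting activity of exogenous RXRa-Gal4 chimera in transiently transfected HepG2, 24 h exposure. Reporter transcripts quantified by RT-PCR with capillary electrophoresis, with gain of signal scored relative to DMSO.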

[6] = read-out: E-selectin (Homo sapiens) (UniProt P16581); assay: BSK_3C_Eselectin: BioMAP Diversity Plus: 3C Assay for Eselectin Biomarker Activity (AID 2283015; active = hit-call score of the fitted dose curve at least 0.9, where 1 is the maximum; inactive = score below 0.9); details: primary human endothelial cells (HUVEC); actives raise or lower the signal
Summary of the method: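 Primary human umbilical vein endothelial cells (3C system) were dosed with chemical and cell-surface E-selectin measured by ELISA 24 h later. Bidirectional curve fitting used DMSO as negative control and baseline.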

[7] = read-out: Monocyte Chemoattractant Protein-1 (MCP1), CCL2 (gene 6347); assay: BSK_3C_MCP1: BioMAP Diversity Plus: 3C Assay for Monocyte Chemoattractant Protein-1 (MCP1) Biomarker Activity (AID 2283017; active = hit-call score of the fitted dose curve at least 0.9, where 1 is the maximum; inactive = score below 0.9); details: primary human endothelial cells (HUVEC); actives raise or lower the signal
Summary of the method: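 Primary human umbilical vein endothelial cells (3C system) were exposed to test chemical for 24 h, after which MCP-1 was quantified by ELISA. Activity was fitted bidirectionally against DMSO as negative control and baseline.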

[8] = read-out: Monocyte Chemoattractant Protein-1 (MCP1), CCL2 (gene 6347); assay: BSK_4H_MCP1: BioMAP Diversity Plus: 4H Assay for Monocyte Chemoattractant Protein-1 (MCP1) Biomarker Activity (AID 2283018; active = hit-call score of the fitted dose curve at least 0.9, where 1 is the maximum; inactive = score below 0.9); details: primary human endothelial cells (HUVEC); actives raise or lower the signal
Summary of the method: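 ELISA of MCP-1 (CCL2) 24 h after chemical dosing of HUVEC in the BioMAP 4H system. Gain or loss versus DMSO fitted; parallel SRB staining (560 nm) tracked overt cytotoxicity.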

[9] = read-out: Human Leukocyte Antigen - DR isotype (HLADR), HLA-DRA (gene 3122); assay: BSK_3C_HLADR: BioMAP Diversity Plus: 3C Assay for Human Leukocyte Antigen - DR isotype (HLADR) Biomarker Activity (AID 2283019; active = hit-call score of the fitted dose curve at least 0.9, where 1 is the maximum; inactive = score below 0.9); details: primary human endothelial cells (HUVEC); actives raise or lower the signal
Summary of the method: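 Primary human umbilical vein endothelial cells (3C system) were dosed with compound and cell-surface HLA-DR was quantified by ELISA at 24 h. Activity was fitted bidirectionally against DMSO as negative control and baseline.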

[10] = read-out: Interleukin-1 alpha (IL1a), IL1A (gene 3552); assay: BSK_BE3C_IL1a: BioMAP Diversity Plus: BE3C Assay for Interleukin-1 alpha (IL1a) Biomarker Activity (AID 2283016; active = hit-call score of the fitted dose curve at least 0.9, where 1 is the maximum; inactive = score below 0.9); details: primary human bronchial epithelial cells; actives raise or lower the signal
Summary of the method: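 IL-1a measured by ELISA after 24 h treatment of human primary bronchial epithelial cells, with gain or loss of signal fitted versus DMSO. Parallel cultures stained with SRB gauge overt cytotoxicity.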

Measured: AC50

Chain of E-selectin (Homo sapiens) (P16581 whole entry, looked up): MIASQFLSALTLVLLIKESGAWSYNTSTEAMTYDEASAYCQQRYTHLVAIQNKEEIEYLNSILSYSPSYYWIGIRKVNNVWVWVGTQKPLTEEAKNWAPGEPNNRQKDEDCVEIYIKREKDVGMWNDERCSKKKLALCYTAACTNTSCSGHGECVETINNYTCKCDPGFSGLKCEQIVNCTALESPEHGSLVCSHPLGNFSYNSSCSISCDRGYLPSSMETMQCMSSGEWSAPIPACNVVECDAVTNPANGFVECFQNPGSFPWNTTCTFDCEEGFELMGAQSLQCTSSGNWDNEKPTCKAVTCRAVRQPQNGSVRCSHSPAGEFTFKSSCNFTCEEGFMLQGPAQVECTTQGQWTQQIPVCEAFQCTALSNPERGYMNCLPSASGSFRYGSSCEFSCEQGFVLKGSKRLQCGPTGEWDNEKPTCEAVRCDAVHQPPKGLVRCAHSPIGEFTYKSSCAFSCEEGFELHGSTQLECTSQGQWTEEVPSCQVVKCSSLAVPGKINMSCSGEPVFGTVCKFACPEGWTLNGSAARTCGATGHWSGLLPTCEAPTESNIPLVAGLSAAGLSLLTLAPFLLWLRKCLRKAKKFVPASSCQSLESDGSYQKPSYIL

CC(=O)CCc1ccc(O)cc1
inactive: [1] | [2] | [3] | [4]

CCCCCC#CC(=O)OC
active: [3] 100 µM
inactive: [1] | [5]

FC(F)(F)c1ccc(Cl)c(Cl)c1
inactive: [1] | [5]

CC(C)(C)c1cc(CCC(=O)OCCSCCOC(=O)CCc2cc(C(C)(C)C)c(O)c(C(C)(C)C)c2)cc(C(C)(C)C)c1O
inactive: [1] | [2] | [4]
active: [3] 33.9 µM

CCC(C)COC(=O)CC(C)C (configuration not stated)
inactive: [1] | [5] | [3] | [4]

C1=COCCC1
inactive: [1] | [2] | [3]

C#C[C@]1(O)CC[C@H]2[C@@H]3CCc4cc(O)ccc4[C@H]3CC[C@@]21C
inactive: [1] | [2] | [3] | [4] | [8]
active: [6] 5.36 µM | [7] 7.15 µM | [9] 6.67 µM

CCC(=O)OC(C)(C)C1CC=C(C)CC1 (configuration not stated)
inactive: [1] | [5] | [3]

O=C1CCCCCCCCCCCC(=O)OCCO1
inactive: [1] | [2] | [4]

CC/C=C\CCOC(C)OCC (configuration not stated)
inactive: [1] | [5]

c1ccc2c(c1)-c1ccc3ccc4cccc5cc-2c1c3c45
inactive: [1] | [2] | [3] | [4] | [7] | [8]
active: [6] 0.575 µM | [9] 0.621 µM

C[C@]12CC[C@@H]3c4ccc(O)cc4CC[C@H]3[C@@H]1CC[C@@H]2O
active: [6] 4.87 µM | [7] 12.2 µM | [8] 9.45 µM | [9] 16.1 µM
inactive: [1] | [2] | [3] | [4] | [10]

CC1=C(C=O)C(C)(C)CCC1
inactive: [1] | [2] | [4]

O=C1OC2(c3ccc(O)cc3Oc3cc(O)ccc32)c2ccccc21
active: [9] 20 µM
inactive: [1] | [2] | [5] | [4] | [6] | [7] | [8]

CCCCCCCCCCCCOC(C)=O
inactive: [1] | [2] | [3]

NS(=O)(=O)c1cc(C(=O)O)c(NCc2ccco2)cc1Cl
inactive: [1] | [2] | [4]

CC1=CC(C)C(C=O)C(C)C1 (configuration not stated) (tested in a mixture with another compound)
inactive: [10]

CCCO[Si](OCCC)(OCCC)OCCC
inactive: [2] | [5] | [3] | [6] | [10] | [7] | [8] | [9]

CCCCCCCCCCCCCCCCCC(=O)OCCCCCCCCCCCCCC(C)C
inactive: [2] | [3] | [4]

CCCCCCCCCCCCCC(=O)OCC
inactive: [2] | [4]

OCCN1CCOCC1
inactive: [2] | [3] | [4] | [6] | [7] | [8] | [9]

CCCCCCC(O)CCOC(C)=O (configuration not stated)
inactive: [2] | [5] | [3]

CC(C)=CCCC(C)=CC(=O)O
inactive: [2] | [3]

CCOC(=O)CC(C)C
inactive: [2] | [5] | [4]

O=C1Cc2ccccc2C1
inactive: [2] | [3]

c1ccc2scnc2c1
inactive: [2] | [3] | [4]

CC(=O)OC(C)(C)C
inactive: [2] | [5] | [3] | [4]

C=CC(C)(CCC=C(C)C)OC(=O)CC (configuration not stated)
inactive: [2] | [5] | [3]

CCCCCCCCCC(=O)OCC
active: [3] 100 µM | [6] 15.2 µM | [10] 20 µM | [7] 32 µM | [8] 29.7 µM | [9] 14.4 µM
inactive: [2] | [5]

CC(=O)CCC=C(C)CCC=C(C)C
inactive: [2] | [5] | [3] | [4] | [6] | [7] | [8] | [9]

COC(=O)c1ccc(C(=O)OC)cc1
inactive: [2] | [5] | [3] | [4] | [6] | [7] | [8] | [9]

CC(C)N(c1ccccc1)C(C)C
inactive: [2] | [3] | [4]

CCCC1CCOC(C)S1 (configuration not stated)
inactive: [2] | [5]

Cc1ccccc1S
inactive: [2] | [3] | [4]

CC(C)(C)c1ccc(S)cc1
inactive: [2] | [3]

CCNC(=S)NCC
inactive: [2] | [3]

OCC=Cc1ccccc1
inactive: [2] | [4]

C=C1CC/C=C(\C)CC[C@@H]2[C@@H]1CC2(C)C
active: [3] 19.4 µM | [6] 27.4 µM | [7] 31.5 µM | [8] 29.1 µM | [9] 28.7 µM
inactive: [2] | [5] | [4]

[O-]/[N+](=N\O)c1ccccc1
inactive: [2] | [3]

CCC(C)(C)C1CCC(=O)CC1
inactive: [2] | [5]
active: [3] 50.6 µM

CC12CCC(C1)C(C)(C)C2O (configuration not stated)
inactive: [2] | [5] | [3]

CC(CO)c1ccccc1 (configuration not stated)
inactive: [2] | [3] | [4]

CCC(=O)OC/C=C(\C)CCC=C(C)C
inactive: [2] | [4]

CCC(=O)OCC=Cc1ccccc1
inactive: [2] | [3] | [6] | [7] | [8] | [9]

CC=CC(=O)C1=C(C)C=CCC1(C)C
inactive: [2] | [3] | [6] | [7] | [8] | [9]
